The values that follow come from PubChem BioAssay (Tox21).

Values joined by “and” are separate entries in the source; they are usually repeats but may differ in a detail not shown here. Equal entries are not always repeated. Records with an inconclusive call do not appear. Where a structure was tested more than once in an assay, its records may differ in their call. Active and inactive are the calls of the source. Unless noted, calls come from the whole dose curve; as a rule, active = well fitted curve in the direction sought with a large enough effect in the repeat runs; inconclusive = weak or mixed curves; inactive = no such curve, though single readings can be large; an effect the other way counts as inactive or inconclusive.

Assay [1] deals with Estrogen receptor beta (Homo sapiens) (UniProt Q92731). In words: qHTS assay to identify small molecule agonists of the estrogen receptor beta (ER-beta) signaling pathway (AID 1259377; active = well fitted activation curve with a large enough effect in the signal ratio in the repeat runs, not every such curve was filed as active; the % refers to the signal ratio). The method, boiled down: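 Reporter cells (HEK293T, ER-beta-UAS-bla) receive compounds or DMSO after a 6 hr pre-incubation. They then incubate 16 hr at 37C/5% CO2, and fluorescence from LiveBLAzer B/G substrate is measured after 2 hours at room temperature.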
Chain of Estrogen receptor beta (Homo sapiens) (Q92731 whole entry, looked up): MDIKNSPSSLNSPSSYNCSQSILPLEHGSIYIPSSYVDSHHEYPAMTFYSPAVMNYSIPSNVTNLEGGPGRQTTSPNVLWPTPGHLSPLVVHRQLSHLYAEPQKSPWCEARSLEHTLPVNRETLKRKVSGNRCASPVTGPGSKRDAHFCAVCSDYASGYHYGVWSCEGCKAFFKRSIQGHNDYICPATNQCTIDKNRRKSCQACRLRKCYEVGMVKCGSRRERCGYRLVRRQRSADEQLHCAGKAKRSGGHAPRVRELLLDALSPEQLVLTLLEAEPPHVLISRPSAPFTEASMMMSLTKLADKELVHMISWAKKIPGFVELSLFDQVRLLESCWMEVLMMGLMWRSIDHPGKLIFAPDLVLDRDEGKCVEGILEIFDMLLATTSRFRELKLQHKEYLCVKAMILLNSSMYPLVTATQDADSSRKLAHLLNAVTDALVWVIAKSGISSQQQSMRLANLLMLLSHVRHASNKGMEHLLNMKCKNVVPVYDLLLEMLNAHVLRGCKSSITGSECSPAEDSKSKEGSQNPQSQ
(In qHTS, concentration-response curves come from the screen itself.)

A short description of assay [2]: qHTS assay to identify small molecule agonists of the androgen receptor (AR) signaling pathway in the presence of an antagonist - cell viability counter screen (AID 1259379).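 Note: MDA-kb2 human breast cancer cells carrying an MMTV luciferase reporter; series mostly up to about 92 µM; nearly all actives have a fitted effect of over 25% in size.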 An outline of the steps:
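MDA-kb2 viability measured by CellTiter-Fluor fluorescence in the same wells as the luciferase signal; nilutamide 3.0uM final; 15-point compound titration; 16 hr at 37C.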

Assay [3] can be described thus: qHTS assay to identify small molecule agonists of the estrogen receptor beta (ER-beta) signaling pathway - cell viability counter screen (AID 1259380). Note: nearly all actives have a fitted effect of over 30% in size. Note: potency is the fitted concentration of half-maximal effect. The method, boiled down:
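Measured: luminescence from CellTiter-Glo after 30 min at room temperature, added to wells already read for the LiveBLAzer FRET reporter (2 hr substrate); ER-beta-UAS-bla HEK293T cells had 16 hr compound treatment at 37C, 5% CO2.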

Assay [4] can be described thus: qHTS assay to identify small molecule antagonists of the estrogen receptor beta (ER-beta) signaling pathway - cell viability counter screen (AID 1259382). Note: series mostly up to about 92 µM; nearly all actives have a fitted effect of over 55% in size. The method, boiled down: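 Readout: luminescence, CellTiter-Glo, same wells as bla assay. System: ER-beta-UAS-bla GripTite HEK293T, 2% charcoal-stripped FBS. Exposure: compounds plus 1nM 17-beta-estradiol, 16 hr, 37C.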

For assay [5], the target named is Estrogen receptor (Homo sapiens) (UniProt P03372). In words: qHTS assay to identify small molecule agonists of the estrogen receptor alpha (ER-alpha) signaling pathway in the presence of an antagonist (AID 1259383; calls by dose curve; note: nearly all actives have a fitted effect of over 15% in size; note: potency is the fitted concentration of half-maximal effect; for activation: top concentration of the series differs between compounds). The method, boiled down:
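Quantitative HTS confirmation: compounds titrated at 15 concentrations onto estrogen-deprived VM7Luc4E2 cells carrying a four-ERE luciferase construct, with ICI-182,780 present at 10.0nM final. Signal is luminescence after 22hr exposure.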

A short description of assay [6]: qHTS assay to identify small molecule agonists or antagonists of the thyroid stimulating hormone receptor (TSHR) signaling pathway - wild type cell line counter screen (AID 1259384; calls by dose curve). An outline of the steps:
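Wild-type Hek293 cells, 800/well, 18 h at 37C, then compound with Ro20-1724 for 30 min RT. cAMP by HTRF (cAMP-d2/anti-cAMP cryptate), 1 h RT, fluorescence read. 15 concentrations, triplicates.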

Assay [7] has as its target Thyrotropin receptor (Homo sapiens) (UniProt P16473). In words: qHTS assay to identify small molecule antagonists of the thyroid stimulating hormone receptor (TSHR) signaling pathway (AID 1259385; calls by dose curve; note: nearly all actives have a fitted effect of over 20% in size). An outline of the steps: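 TSHR-HEK293 cells (800/well) plated 18 h, then compounds with Ro20-1724 and TSH at 1.5 ng/mL final, 30 min at room temperature. cAMP quantified by HTRF (cAMP-d2/anti-cAMP-cryptate, 1 h); 15 concentrations in triplicate.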

The nature of assay [8]: qHTS assay to identify small molecule agonists of the estrogen receptor alpha (ER-alpha) signaling pathway in the presence of an antagonist - cell viability counter screen (AID 1259386).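 Note: series mostly up to about 92 µM; cells exposed to compounds for 22 h at 37 °C before the viability read; nearly all actives have a fitted effect of over 30% in size.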 An outline of the steps:
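The test measures whether compounds kill ER-alpha reporter cells (VM7Luc4E2) under antagonist co-treatment (ICI-182,780, 10.0nM). Fluorescence from CellTiter-Fluor is read after a 22hr exposure.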

Assay [9] addresses Progesterone receptor (Homo sapiens) (UniProt P06401). In words: qHTS assay to identify small molecule agonists of the progesterone receptor (PR) signaling pathway (AID 1346784; calls by dose curve; note: nearly all actives have a fitted effect of over 30% in size; note: potency is the fitted concentration of half-maximal effect). An outline of the steps: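 Reporter assay, GripTite PR-UAS-bla HEK 293T cells: 16 hr exposure to DMSO-dissolved compounds at 37C, 5% CO2, in steroid-depleted (2% charcoal-stripped FBS) medium; beta-lactamase measured by FRET fluorescence.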

Assay [10] has the same target. In words: qHTS assay to identify small molecule antagonists of the progesterone receptor (PR) signaling pathway (AID 1346795; active = well fitted inhibition curve with a large enough effect in the signal ratio in the repeat runs, not every such curve was filed as active; the % refers to the signal ratio; note: potency is the fitted concentration of half-maximal effect). An outline of the steps: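 Stimulus R5020 at 1 nM final; cells HEK293T PR-UAS-bla; medium with 2% charcoal-stripped FBS; compound exposure 16 hr at 37C, 5% CO2; detection by FRET beta-lactamase substrate, 2 hr, room temperature.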
The nature of assay [11]: qHTS assay to identify small molecule antagonists of the TGF-beta/Smad signaling pathway - cell viability counter screen (AID 1346824). Note: nearly all actives have a fitted effect of over 50% in size. An outline of the steps:
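SBE-bla HEK 293T cells, incubated overnight, then compound plus 0.25 ng/mL TGF-beta1 (stock added) for 5 hr at 37 C. Viability was read in the same wells by CellTiter-Glo luminescence after 30 min at room temperature.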

Assay [12] in a line: qHTS assay to identify small molecule agonists of the TGF-beta/Smad signaling pathway - cell viability counter screen (AID 1346829). Note: top concentration of the series differs between compounds; nearly all actives have a fitted effect of over 45% in size. The method, boiled down:
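Compound-treated SBE-bla HEK 293T cells (5 hr, 37 C) were assessed for viability with CellTiter-Glo in parallel with the reporter read.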

Assay [13] is described as follows: qHTS assay to identify small molecule agonists of the TGF-beta/Smad signaling pathway (AID 1346859; active = well fitted activation curve with a large enough effect in the signal ratio in the repeat runs, not every such curve was filed as active; the % refers to the signal ratio; note: series mostly up to about 77 µM). An outline of the steps:
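Screening used HEK 293T SBE-bla cells at 4,000/well. Test agents: 5 hr, 37 C. Detection: FRET substrate, 2 hr RT, then excitation 405 nm with emissions at 460 and 530 nm.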

Assay [14] concerns the target Thyrotropin-releasing hormone receptor (Homo sapiens) (UniProt P34981). In words: qHTS assay to identify small molecule antagonists of the thyrotropin-releasing hormone receptor (TRHR) signaling pathway (AID 1346877; active = well fitted inhibition curve with a large enough effect in the repeat runs, not every such curve was filed as active; note: series mostly up to about 51 µM). An outline of the steps:
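Overnight-plated (18 h, 37 °C) HEK293 cells expressing TRHR were dye-loaded 2 h, treated with compound, then stimulated with TRH at 1 nM final. Fluorescence intensity was captured every second for 3 min.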

The target is the same in assay [15]. In words: qHTS assay to identify small molecule agonists of the thyrotropin-releasing hormone receptor (TRHR) signaling pathway (AID 1346891; calls by dose curve; note: series mostly up to about 58 µM). An outline of the steps:
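Readout was intracellular calcium fluorescence in TRHR-Hek293 cells. Cells were incubated 18 h, dye-loaded 2 h at 37 °C, and treated with compound in agonist mode.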

Assay [16] in a line: Human pregnane X receptor (PXR) small molecule agonists, qHTS cell viability counter screen (AID 1346977). Note: nearly all actives have a fitted effect of over 50% in size. Note: potency is the fitted concentration of half-maximal effect. An outline of the steps:
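In each well, the PXR reporter HepG2 line was checked for viability: CellTiter-Fluor reagent added 23hr post-dosing, fluorescence read after 1hr incubation at 37C.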

The target in assay [17] is Estrogen receptor beta (Homo sapiens) (UniProt Q92731). The experiment in a line: qHTS assay to identify small molecule antagonists of the estrogen receptor beta (ER-beta) signaling pathway (AID 1259378; active = well fitted inhibition curve with a large enough effect in the signal ratio in the repeat runs, not every such curve was filed as active; the % refers to the signal ratio). An outline of the steps: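 ER-beta-UAS-bla HEK293T cells in 2% charcoal-stripped FBS medium treated with compound plus 1nM final 17-beta-estradiol for 16 hr at 37C. Beta-lactamase reporter read by FRET substrate fluorescence after 2 hours at room temperature.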

Assay [18] can be described thus: qHTS assay to identify small molecule antagonists of the progesterone receptor (PR) signaling pathway - cell viability counter screen (AID 1346798). Note: series mostly up to about 92 µM; nearly all actives have a fitted effect of over 50% in size. An outline of the steps:
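In the same plates used for the beta-lactamase readout, cell viability of compound- and R5020-treated PR-UAS-bla HEK293T cells (16 hr, 37C) was assessed by CellTiter-Glo luminescence.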

Assay [19] can be described thus: qHTS assay to identify small molecule agonists of the progesterone receptor (PR) signaling pathway - cell viability counter screen (AID 1346799; calls by dose curve; note: nearly all actives have a fitted effect of over 45% in size). The method, boiled down: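 Multiplexed viability read: CellTiter-Glo luminescence, 30 min RT, following LiveBLAzer FRET measurement on PR-UAS-bla HEK293T cells exposed to compounds 16 hr.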

Chain of Progesterone receptor (Homo sapiens) (P06401 whole entry, looked up): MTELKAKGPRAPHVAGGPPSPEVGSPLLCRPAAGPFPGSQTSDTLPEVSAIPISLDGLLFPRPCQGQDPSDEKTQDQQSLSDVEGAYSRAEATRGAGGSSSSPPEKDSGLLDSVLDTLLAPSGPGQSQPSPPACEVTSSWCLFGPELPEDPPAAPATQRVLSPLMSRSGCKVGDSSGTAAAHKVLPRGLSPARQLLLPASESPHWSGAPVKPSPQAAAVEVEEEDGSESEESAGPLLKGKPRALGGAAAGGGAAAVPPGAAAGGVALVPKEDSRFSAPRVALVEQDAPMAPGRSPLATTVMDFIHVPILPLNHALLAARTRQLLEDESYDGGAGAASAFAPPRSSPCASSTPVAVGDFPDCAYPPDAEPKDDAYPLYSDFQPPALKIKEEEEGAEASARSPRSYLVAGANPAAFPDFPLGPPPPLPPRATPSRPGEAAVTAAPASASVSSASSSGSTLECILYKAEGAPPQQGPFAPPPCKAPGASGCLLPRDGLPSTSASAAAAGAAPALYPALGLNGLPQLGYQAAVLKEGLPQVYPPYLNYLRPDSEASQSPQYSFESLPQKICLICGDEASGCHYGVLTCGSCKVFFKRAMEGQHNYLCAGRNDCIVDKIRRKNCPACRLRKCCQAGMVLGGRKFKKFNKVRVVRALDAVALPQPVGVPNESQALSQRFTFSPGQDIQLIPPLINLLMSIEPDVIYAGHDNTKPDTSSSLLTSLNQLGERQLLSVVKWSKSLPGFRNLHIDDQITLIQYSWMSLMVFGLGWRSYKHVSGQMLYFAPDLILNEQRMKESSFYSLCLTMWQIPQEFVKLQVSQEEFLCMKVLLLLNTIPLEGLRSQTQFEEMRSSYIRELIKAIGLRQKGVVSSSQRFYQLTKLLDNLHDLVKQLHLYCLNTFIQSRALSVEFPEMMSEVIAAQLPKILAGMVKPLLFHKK
Chain of Thyrotropin receptor (Homo sapiens) (P16473 whole entry, looked up): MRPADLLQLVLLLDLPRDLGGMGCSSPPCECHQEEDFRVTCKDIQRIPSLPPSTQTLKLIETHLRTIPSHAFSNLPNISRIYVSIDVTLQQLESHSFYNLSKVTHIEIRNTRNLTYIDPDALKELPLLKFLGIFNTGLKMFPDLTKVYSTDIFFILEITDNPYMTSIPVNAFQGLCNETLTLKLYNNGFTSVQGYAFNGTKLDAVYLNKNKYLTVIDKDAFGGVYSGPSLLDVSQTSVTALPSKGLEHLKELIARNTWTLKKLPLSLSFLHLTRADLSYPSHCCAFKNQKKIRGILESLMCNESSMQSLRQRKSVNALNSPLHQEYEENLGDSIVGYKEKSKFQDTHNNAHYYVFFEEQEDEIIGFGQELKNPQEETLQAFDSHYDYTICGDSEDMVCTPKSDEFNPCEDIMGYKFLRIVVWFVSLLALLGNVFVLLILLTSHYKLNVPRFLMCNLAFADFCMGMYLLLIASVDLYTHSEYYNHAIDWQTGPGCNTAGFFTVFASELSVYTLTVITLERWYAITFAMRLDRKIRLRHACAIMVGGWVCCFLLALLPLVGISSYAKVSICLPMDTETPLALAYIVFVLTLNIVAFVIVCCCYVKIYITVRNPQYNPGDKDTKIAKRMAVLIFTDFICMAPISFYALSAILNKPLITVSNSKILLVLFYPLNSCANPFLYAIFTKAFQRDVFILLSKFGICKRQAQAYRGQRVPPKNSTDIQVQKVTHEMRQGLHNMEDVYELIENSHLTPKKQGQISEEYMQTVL
Chain of Thyrotropin-releasing hormone receptor (Homo sapiens) (P34981 whole entry, looked up): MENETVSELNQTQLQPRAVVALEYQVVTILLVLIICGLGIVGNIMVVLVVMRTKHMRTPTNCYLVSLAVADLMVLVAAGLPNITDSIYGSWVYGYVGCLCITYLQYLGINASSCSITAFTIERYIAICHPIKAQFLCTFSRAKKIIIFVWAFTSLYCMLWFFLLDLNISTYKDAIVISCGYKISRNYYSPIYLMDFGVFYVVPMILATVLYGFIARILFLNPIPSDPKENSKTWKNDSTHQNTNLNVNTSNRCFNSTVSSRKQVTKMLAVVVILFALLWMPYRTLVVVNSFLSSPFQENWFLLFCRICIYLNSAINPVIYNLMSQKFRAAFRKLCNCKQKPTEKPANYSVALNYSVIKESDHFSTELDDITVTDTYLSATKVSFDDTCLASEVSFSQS
Chain of Estrogen receptor (Homo sapiens) (P03372 whole entry, looked up): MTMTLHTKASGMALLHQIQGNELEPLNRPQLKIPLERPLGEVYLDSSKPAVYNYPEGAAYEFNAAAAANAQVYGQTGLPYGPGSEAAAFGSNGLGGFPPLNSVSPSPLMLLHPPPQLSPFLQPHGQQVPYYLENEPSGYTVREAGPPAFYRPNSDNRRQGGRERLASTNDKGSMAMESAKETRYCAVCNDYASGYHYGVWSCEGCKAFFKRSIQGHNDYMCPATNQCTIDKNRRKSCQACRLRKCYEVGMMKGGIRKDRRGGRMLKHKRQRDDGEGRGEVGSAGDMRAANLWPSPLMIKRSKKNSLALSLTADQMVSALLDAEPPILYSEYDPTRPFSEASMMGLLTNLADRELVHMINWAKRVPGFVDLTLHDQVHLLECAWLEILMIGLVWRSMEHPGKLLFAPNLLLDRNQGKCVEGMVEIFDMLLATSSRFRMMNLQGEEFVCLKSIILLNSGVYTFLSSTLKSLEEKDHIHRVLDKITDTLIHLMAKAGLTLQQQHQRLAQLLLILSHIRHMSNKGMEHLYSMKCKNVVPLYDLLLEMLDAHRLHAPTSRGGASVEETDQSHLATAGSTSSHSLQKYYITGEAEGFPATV

On to `CCOC(=O)C(C)OC(=O)c1cc(Oc2ccc(C(F)(F)F)cc2Cl)ccc1[N+](=O)[O-]` (stereo not given), for which the Potency result in assay [1], in assay [2], in [3], in assay [4], in assay [5] and in [8] was “inactive” throughout. The Potency entry in [9], in assay [11], in [12], in assay [14], in [15] and in assay [16] was “inactive” each time. Moreover, the call in assay [6], in [7] and in assay [13] was inactive. For the same compound, the Potency in assay [10] is 30.5 µM (active).
As for `CCC(C)c1ccc(O)cc1` (stereo not given), the Potency result in assay [1], in assay [17], in assay [3], in [4], in assay [8] and in [9] was “inactive” each time. Moreover, the Potency result in assay [10], in assay [18], in assay [19], in assay [11], in [12] and in [14] was “inactive” throughout. Further, the Potency entry in assay [15] and in assay [16] was “inactive” throughout. The compound was classed as inactive in assay [13].
Take `CC(C)N(C(=O)SCC(Cl)=C(Cl)Cl)C(C)C`: the Potency entry in [1], in assay [17], in assay [3], in assay [9], in assay [10] and in assay [18] was “inactive” each time. The Potency result in assay [19], in assay [11], in [12], in [14], in [15] and in [16] was “inactive” in each case. Also, the call in assay [6], in assay [7] and in assay [13] was inactive.
As for `Nc1ccc(-c2ccccc2)cc1`, the Potency result in [17], in assay [2], in assay [8], in [9], in assay [18] and in assay [19] was “inactive” in each case. The Potency entry in [11], in assay [12], in assay [14], in assay [15] and in [16] was “inactive” in each case. Moreover, the Potency is 19.9 µM (active) and inactive in assay [3]; 8.87 µM (active) and 9.69 µM (active) in assay [5]; 1.99 µM (active) in assay [10]. The call in assay [6] and in assay [7] was inactive.
Take `COP(=S)(OC)Oc1ccc([N+](=O)[O-])cc1`: the Potency result in assay [1], in [17], in assay [3], in assay [5], in assay [9] and in [18] was “inactive” in each case. The Potency result in [11], in assay [12], in assay [14], in assay [15] and in assay [16] was “inactive” throughout. For the same compound, the outcome in [6], in assay [7] and in [13] was inactive. Further, the Potency entry in [10] is “inactive and 24.3 µM (active)”.
For `CN(C)c1ccc(C(=O)c2ccc(N(C)C)cc2)cc1`, the Potency result in assay [1], in assay [17], in [3], in assay [4], in [9] and in assay [12] was “inactive” in each case. In addition, the Potency result in [14] and in [15] was “inactive” each time. In addition, the result in assay [6], in assay [7] and in assay [13] was inactive. For the same compound, the Potency in assay [10] was 27.3 µM (active); in [16], 54.5 µM (active).
Consider `C#C[C@]1(O)CC[C@H]2[C@@H]3CCC4=CC(=O)CC[C@]4(C)[C@H]3CC[C@@]21C`, for which the Potency entry in [1], in assay [17], in [3], in [4], in assay [8] and in assay [10] was “inactive” throughout. Besides, the Potency entry in assay [18], in assay [19], in assay [12], in assay [14], in assay [15] and in assay [16] was “inactive” throughout. For the same compound, the call in assay [6], in assay [7] and in assay [13] was inactive. Moreover, in assay [9], the Potency was 0.0243 µM (active).
Take `Cc1ccc(N)c(N)c1`: the Potency entry in assay [1], in [3], in assay [8], in [9], in assay [11] and in assay [12] was “inactive” throughout. Moreover, the Potency entry in assay [16] is “inactive”. Further, the compound was called inactive in [6].
As to `NNC(=S)NN`, the Potency entry in [1], in [2], in assay [5], in assay [8], in assay [9] and in [18] was “inactive” throughout. Also, the Potency result in assay [19], in [11], in assay [12], in [14], in assay [15] and in [16] was “inactive” throughout. The Potency is 30.6 µM (active) in assay [3]; 62.8 µM (active) and 54.5 µM (active) in assay [10]. Also, the compound was called inactive in assay [6] and in assay [7].
